Test results published in PubChem BioAssay AID772 (SRMLSC, 2007).
Out of some 3,300 compounds screened, about 20 (0.6%) were called active. This is one part of a sample in which actives are shown more often than they occur.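 Rule for the calls: active = growth inhibition above 90%, meaning viable cell count cut by more than 90% versus vehicle controls; inactive = growth inhibition below 90%.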

Experiment: HT29 colon tumor cell growth inhibition, primary screen, imaging, high content imaging, 72 h, CellTiter-Glo (AID 772);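 for condensed nuclei: condensed means nuclear area below control median minus 1.5 SD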
Settings: HCS imaging cell count, at 10 µM, stronger effect = higher value; for condensed nuclei: measured here: percent cells with condensed nuclei
[1] = measured here: ATP CellTiter-Glo viability

Row | Compound | growth inhibition | growth inhibition [1] [%] | condensed nuclei [%]
1 | Cc1cc(C)nc(N(C#N)CC(=O)N(c2ccccc2)C(C)C)n1 | -23.3% (inactive) | -17.6 | 7.69
2 | Cc1onc(-c2ccccc2Cl)c1C(=O)N1CCN(c2nc3ccccc3s2)CC1 | 55.9% (inactive) | 62.8 | 7.24
3 | CC1(C)NC(=O)N(CC(O)COc2ccccc2C(=O)Nc2ccccc2)C1=O (centres undefined) | -19.4% (inactive) | -40.4 | 5.25
4 | CC1(C(=O)CSc2n[nH]c(-c3ccccc3Cl)n2)CCC(=O)O1 (centres undefined) | -77.2% (inactive) | -34.5 | 2.66
5 | Clc1ccc(-n2ncc3c(NCc4ccco4)ncnc32)cc1 | 90.8% (active) | 93.7 | 40
6 | Cc1ccc(SCc2nnc(N)s2)cc1 | -4.01% (inactive) | 13.4 | 15.1
7 | Clc1cccc(-c2nn3c(-c4cccc(Cl)c4)nnc3s2)c1 | -66.5% (inactive) | -37.2 | 7.77
8 | O=C1C(=O)N(CCN2CCOCC2)C(c2ccccn2)/C1=C(/O)c1ccc(F)cc1 (centres undefined) | -59.2% (inactive) | -29.6 | 3.57
9 | C=CCc1cccc(CNc2nc3ccccc3n2C(C)C)c1O | 95.1% (active) | 88.3 | 14.6
10 | CCCOc1ccc(CSC(CC(=O)O)C(=O)O)cc1 (centres undefined) | -29% (inactive) | -72.1 | 0.98
11 | CCN(CC)CCCC1(CN)OCCc2ccccc21 (centres undefined) | -50.9% (inactive) | -27.8 | 1.84
12 | Cc1cc(C)n(Cc2ccc(C(=O)NCCC3=CCCCC3)o2)n1 | -19.5% (inactive) | 3.39 | 3.56
13 | Fc1ccccc1-c1nc(NCCCN2CCOCC2)c2ccccc2n1 | 92.5% (active) | 79 | 14.3
14 | COC(=O)C1=C(C)N=C2SC(C)C(=O)N2C1c1ccc(C(=O)OC)cc1 (centres undefined) | -44.2% (inactive) | -32 | 6.05
15 | CC1(C)Cc2c(C#N)c(SCc3nc4ccccc4[nH]3)nc(N3CCOCC3)c2CO1 | 90.8% (active) | 83.4 | 5.26
16 | COc1ccccc1C(=O)N1CCCC1(C#N)c1ccccc1 (centres undefined) | -76.6% (inactive) | -54.8 | 2.93
17 | c1ccc(Cc2nnc3n2CCCCC3)cc1 | -43.5% (inactive) | -46.4 | 1.7
18 | CCCCCSc1nc(N2CCOCC2)c2c(c1C#N)CC(C)(C)OC2 | 69.6% (inactive) | 74.9 | 29.7
19 | CC1(C)Cc2c(C#N)c(SCCOc3ccccc3)nc(N3CCOCC3)c2CO1 | -23.3% (inactive) | -59.6 | 0.88
20 | N#Cc1nc(-c2cccs2)oc1NCc1ccc2c(c1)OCO2 | 48% (inactive) | 8.08 | 3.78
21 | CCOC(=O)c1c(SC)nc(SC)c2c1CCC2 | -36.8% (inactive) | -48 | 3.12
22 | C=CCc1cccc(/C=N/n2cnnc2)c1O | 34.7% (inactive) | 20.1 | 13.3
23 | CCOC(=O)CSc1nc(NC#N)nc(N(CC)CC)n1 | -10.6% (inactive) | -34.2 | 2.47
24 | CN(C)CC(O)COc1ccc(-c2ccc(C#N)cc2)cc1 (centres undefined) | 90.2% (active) | 86 | 7.89
25 | Cc1nc(NCCCO)c(C#N)c2c1COC(C)(C)C2 | 26.3% (inactive) | -0.61 | 5.86
26 | CCOc1ccc(C2C(C(=O)c3ccc(C)o3)=C(O)C(=O)N2CCN2CCOCC2)cc1OC (centres undefined) | -37.5% (inactive) | -33.6 | 4.84

Row | Compound | growth inhibition | growth inhibition [1] [%] | condensed nuclei [%]
27 | CN1CCCN=C1COC(=O)C(O)(c1ccccc1)C1CCCCC1 (centres undefined) | -62.6% (inactive) | -21.5 | 2.98
28 | Cc1cccc(-n2ncc3c(NCc4ccco4)ncnc32)c1 | 88.8% (inactive) | 83.6 | 12.1
29 | N#CC1=C(N)OC2=C(C(=O)CCC2)C1CCc1ccccc1 (centres undefined) | 12% (inactive) | -15.7 | 5.15
30 | CC(=O)c1cc(C#N)c(SCc2ccncc2)nc1C | 26.3% (inactive) | 11 | 4.17
31 | Cc1ccc(-n2c(=O)c3c4c(sc3n3c(C)nnc23)COC(C(C)C)C4)cc1 (centres undefined) | -38% (inactive) | -56.1 | 4.02
32 | CCN(CC)S(=O)(=O)c1cccc2c(N(C)C)cccc12 | -83.5% (inactive) | -46.3 | 4.17
33 | Cc1cc(C)n(CC2CC(=O)N(c3cc(Cl)cc(Cl)c3)C2=O)n1 (centres undefined) | -36.8% (inactive) | -33.9 | 2.19
34 | Cc1cc2c(c(=O)o1)C(CC(C)C)C(C#N)=C(N)O2 (centres undefined) | 18.4% (inactive) | -9.11 | 2.71
35 | CSc1nc2sc3c(c2c2nnnn12)CCCC3 | 37.7% (inactive) | 9.47 | 2.53
36 | S=C(N=Nc1ccccc1)NNc1ccccc1 | 5.63% (inactive) | 9.94 | 9.9
37 | Cc1nc2sccn2c(=O)c1CCN1CCC(=C(c2ccc(F)cc2)c2ccc(F)cc2)CC1 | 93.1% (active) | 84.8 | 24.1
38 | CCCCC(CCC(=O)Nc1ccc(C(=O)OC)cc1)C(=O)O (centres undefined) | 37.5% (inactive) | -7.18 | 1.33
39 | COc1cc2nc(N3CCN(C(=O)C4CCCO4)CC3)nc(N)c2cc1OC (centres undefined) | -61.2% (inactive) | -20.9 | 2.06
40 | Cc1ccc2cc(CN(C(=O)c3ccco3)c3ccccc3C)c(=O)[nH]c2c1 | -61.6% (inactive) | -59.5 | 2.77
41 | Cc1c(C(=O)O)sc(=S)n1-c1ccccc1 | 46.5% (inactive) | 9.56 | 3.47
42 | CCOC(=O)c1[nH]c2ccc(OC)cc2c1NC(=O)CCN1CCC(C)CC1 | 7.19% (inactive) | 8.59 | 9.76
43 | CN1CCN(c2ncnc3c2[nH]c2ccc(F)cc23)CC1 | 27.9% (inactive) | 14.8 | 6.32
44 | O=C(CCC(=O)CCN1CCCCC1)CCN1CCCCC1 | 28.4% (inactive) | 14.4 | 16.4
45 | C=CCOC(=O)C1=C(C)NC(SCC(=O)Nc2ccc(C)c(Cl)c2)=C(C#N)C1c1ccco1 (centres undefined) | 81.3% (inactive) | 81.8 | 10.5
46 | COC(=O)c1ccc(-c2sc3nc(N4CCOCC4)c4c(c3c2N)CCCC4)o1 | 89.6% (inactive) | 82.9 | 55.6
47 | CCOc1cccc(-c2nn3c(-c4ccco4)nnc3s2)c1 | 19.2% (inactive) | -9.06 | 6.05
48 | COc1cccc(-c2nc(NCCN3CCOCC3)c3ccccc3n2)c1O | 38% (inactive) | 86.2 | 23.4
49 | C=CCc1cccc(/C=N/c2ncn[nH]2)c1O | -6.01% (inactive) | -17.7 | 2.92
50 | CCCOc1ccc(Cl)cc1CN1CCOCC1 | -59.3% (inactive) | -68.7 | 3.51
51 | CCN(CC)CC#CCOC(=O)C(O)(c1ccccc1)C1CCCCC1 (centres undefined) | 93.1% (active) | 92.7 | 18.4
52 | CCCCCCc1cc2cc(-c3nnc(-c4ccccc4O)o3)c(=O)oc2cc1O | 23.4% (inactive) | 12.5 | 4.18

Row | Compound | growth inhibition | growth inhibition [1] [%] | condensed nuclei [%]
53 | CCOC(=O)C1CCN(C(C)=C2C(=O)c3ccccc3C2=O)CC1 | -17.6% (inactive) | -13.6 | 15.2
54 | COCCCNc1nc(-c2ccncc2)nc2ccccc12 | 89.9% (inactive) | 86.6 | 44.1
55 | COc1ccc(N2CCN(c3oc(COc4ccc(Cl)cc4)nc3C#N)CC2)cc1 | 92.4% (active) | 87.2 | 23.8
56 | Cc1nc2ccccn2c(=O)c1CCN1CCC(C(=O)c2ccc(F)cc2)CC1 | 73.8% (inactive) | 86.5 | 24.8
57 | COc1ccc(Cn2c(CCCO)nc3ccccc32)cc1OC | 32.8% (inactive) | 6.64 | 5.26
58 | COc1ccc2[nH]c(C)c(C(=O)CN3CCc4cc(OC)c(OC)cc4C3)c2c1 | -33.9% (inactive) | -14.6 | 2.58
59 | CCN(CC)Cc1cc(C(C)=O)ccc1OCC(C)C | -17.7% (inactive) | -47.7 | 2.8
60 | CN1CCc2nc(SCC(=O)Nc3ccc(Cl)cc3)c(C#N)cc2C1 | 54.4% (inactive) | 55.6 | 17.3
61 | CO[C@H]1C[C@@H]2CC[C@@H](C)[C@@](O)(O2)C(=O)C(=O)N2CCCC[C@H]2C(=O)O[C@H]([C@H](C)C[C@@H]2CC[C@@H](O)[C@H](OC)C2)CC(=O)[C@H](C)C=C(C)[C@@H](O)[C@@H](OC)C(=O)[C@H](C)C[C@H](C)C=CC=CC=C1C | 19.1% (inactive) | -4.98 | 2.81
62 | CCOC(=O)C(Oc1ccc(=O)[nH]n1)C(C)=O (centres undefined) | -6.93% (inactive) | -59.3 | 3.6
63 | CC(C)N=c1cc2n(-c3ccc(Cl)cc3)c3ccccc3nc-2cc1Nc1ccc(Cl)cc1 | 39.7% (inactive) | 87 | 30.8
64 | CC(NC(=O)NCc1cccnc1)(C(F)(F)F)C(F)(F)F | -58% (inactive) | -34.9 | 7.24
65 | Cn1cc(Br)cc2nc(C(F)(F)F)nc1-2 | 1.5% (inactive) | 19.5 | 22.8
66 | COC(=O)c1ccccc1NC(=O)C1COc2ccccc2O1 (centres undefined) | 16.2% (inactive) | 13.5 | 13.5
67 | O=C(NC1CCCCC1)N1CCSC1=Nc1ccccc1 | 54.8% (inactive) | 12.5 | 9.09
68 | CCCCC(=O)c1c(C)cc(C)[nH]c1=O | -16.9% (inactive) | -46.2 | 1.27
69 | Oc1ccccc1-c1nc(NCCN2CCOCC2)c2ccccc2n1 | 30.6% (inactive) | 94 | 18.9
70 | CCCCCC1CC(CC#CCN2CCOCC2)C(=O)O1 (centres undefined) | -6.01% (inactive) | -22.1 | 3.8
71 | C=CCOC(=O)C(C#N)c1nc2ccccc2nc1N1CCN(c2ccccc2OCC)CC1 (centres undefined) | -8.05% (inactive) | -23.8 | 3.97
72 | N#Cc1c(N)nc(SCC(=O)NCCc2ccccc2)c(C#N)c1-c1cccs1 | 31.9% (inactive) | 4.22 | 7.98
73 | Cc1cc(=O)oc(C)c1C(=O)NCC1CCCO1 (centres undefined) | 13.8% (inactive) | 8.51 | 7.86
74 | COc1cc2c(C(=O)N3CCN(c4ccccc4)CC3)c(C)oc2cc1Br | -0.57% (inactive) | -11.3 | 5.92
75 | Cn1c(=O)c2c(nc(Br)n2Cc2ccc3ccccc3c2)n(C)c1=O | 57.1% (inactive) | 9.53 | 5.08
76 | Clc1ccc(-n2ncc3c(NCc4cccs4)ncnc32)cc1 | -12.9% (inactive) | -9.82 | 2.28
77 | Cc1cc(C(=O)O)c(CSc2ncn[nH]2)o1 | -5.63% (inactive) | -62.3 | 6.05
78 | COC(=O)c1[nH]c(C)c(/C(O)=C2\C(=O)C(=O)N(CCN3CCOCC3)C2c2cccnc2)c1C (centres undefined) | -38.7% (inactive) | -21.1 | 3.67
